Activity calls are given as the source filed them. How the calls were made is not given here.

One may read the viability as a read-out of living cells in per cent, often relative to untreated cells.

The assay is described as follows: antiviral efficacy and BSC cell toxicity – BSC cells, SV40 T antigen inhibitor project, confirmation (AID 2615). As to conditions: BSC cells SV40 infection, CPE inhibition; viability, at 100 µM, stronger effect = lower value.

With `COc1ccc(CC2NCCc3cc(OC)c(OC)cc32)cc1OC` (configuration not stated), the call was inactive and the viability stood at 201%.

Source of the values: PubChem BioAssay AID2615 (Southern Research Specialized Biocontainment Screening …, 2010).
